From PubChem
PglD DTNB – C. jejuni PglD acetyltransferase inhibitors, primary screen, biochemical, DTNB colorimetric, single point; 360,000 tested, 0.098% active; purified PglD enzyme, DTNB colorimetric CoA detection; UDP-N-acetylbacillosamine N-acetyltransferase PglD (Campylobacter jejuni); inhibition, % at 12.5 µM; in the data active = inhibition above about 16%, passing the limit was not always enough
C2C12 statin – suppressors of statin myotoxicity in C2C12 myotubes, primary screen, cell-based, single point, plate reader; C2C12 myotubes + simvastatin, ATP luminescence, 48 h; scaled: DMSO 0, geranylgeraniol control 100; AID 602340, 2012; rescue of ATP level, % at 7.49 µM; 330,000 tested, 0.78% active;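 active = mean ATP rescue above about 67%, or every replicate alone reaching that limit, limit read from the data, passing the limit was not always enough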;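 also: myotubes were challenged with 10 µM simvastatin during compound exposure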
NSD2 HMT inh – NSD2 histone methyltransferase inhibitors, primary screen, biochemical, AlphaScreen, single concentration, set 2; Histone-lysine N-methyltransferase NSD2 (Homo sapiens), O96028; NSD2 peptide methylation, 120 min; inhibition, % at 12.5 µM; 310,000 tested, 0.54% active; AID 743445, 2014; in the data active = inhibition above about 50%
Target sequence (O96028 whole entry, looked up): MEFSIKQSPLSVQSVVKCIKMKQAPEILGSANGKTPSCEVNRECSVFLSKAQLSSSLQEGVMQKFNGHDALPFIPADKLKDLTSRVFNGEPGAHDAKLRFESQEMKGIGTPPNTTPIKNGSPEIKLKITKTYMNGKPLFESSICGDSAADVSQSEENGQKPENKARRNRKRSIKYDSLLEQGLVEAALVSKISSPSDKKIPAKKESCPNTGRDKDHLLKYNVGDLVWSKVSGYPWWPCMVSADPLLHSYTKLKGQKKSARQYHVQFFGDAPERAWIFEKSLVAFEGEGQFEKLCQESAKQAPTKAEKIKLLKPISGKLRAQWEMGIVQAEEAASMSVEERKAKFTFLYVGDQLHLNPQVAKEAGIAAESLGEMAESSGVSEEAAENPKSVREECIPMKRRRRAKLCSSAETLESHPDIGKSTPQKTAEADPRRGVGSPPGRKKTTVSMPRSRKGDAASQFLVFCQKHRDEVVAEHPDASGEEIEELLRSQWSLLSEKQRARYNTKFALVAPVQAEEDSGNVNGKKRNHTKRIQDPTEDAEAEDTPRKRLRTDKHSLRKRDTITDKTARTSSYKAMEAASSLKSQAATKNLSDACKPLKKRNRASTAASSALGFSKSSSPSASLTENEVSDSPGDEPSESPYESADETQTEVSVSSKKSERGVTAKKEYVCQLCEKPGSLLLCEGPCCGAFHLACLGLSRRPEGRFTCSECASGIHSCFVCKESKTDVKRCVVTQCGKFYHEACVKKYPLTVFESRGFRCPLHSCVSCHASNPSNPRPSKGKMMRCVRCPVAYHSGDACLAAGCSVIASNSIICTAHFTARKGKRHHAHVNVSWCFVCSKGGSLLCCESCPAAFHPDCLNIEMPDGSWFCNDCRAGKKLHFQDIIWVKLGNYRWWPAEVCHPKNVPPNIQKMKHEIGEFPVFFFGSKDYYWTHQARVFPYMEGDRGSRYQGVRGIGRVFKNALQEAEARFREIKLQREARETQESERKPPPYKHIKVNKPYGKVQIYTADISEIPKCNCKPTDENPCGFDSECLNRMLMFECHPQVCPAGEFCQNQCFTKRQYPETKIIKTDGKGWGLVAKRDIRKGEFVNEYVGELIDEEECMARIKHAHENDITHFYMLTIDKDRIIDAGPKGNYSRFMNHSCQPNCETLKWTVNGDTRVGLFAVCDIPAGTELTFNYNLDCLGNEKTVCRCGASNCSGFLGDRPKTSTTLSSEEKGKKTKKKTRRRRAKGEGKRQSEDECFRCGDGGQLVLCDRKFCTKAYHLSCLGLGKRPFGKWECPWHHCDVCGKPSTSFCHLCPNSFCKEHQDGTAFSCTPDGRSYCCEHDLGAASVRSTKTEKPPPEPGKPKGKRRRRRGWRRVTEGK
miR122 inh – miR-122 Renilla sensor signal increase in Huh7, primary screen, miR-122 inhibitor project, cell-based, single point, plate reader | Huh7 miR-122 Renilla luciferase sensor, 48 h; neutral wells = 0, positive control = 100 | activation (reporter increase), % at 12.5 µM | 340,000 tested, 0.3% active;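 active = mean replicate activation score at least 90 and every replicate individually at or above 90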;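 also: higher luciferase means less miR-122 activity so hits act as miR-122 inhibitors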
Of the large screens only hits and unclear results are named; the others gave an inactive call; [ ] = dose if it differs, or a comment. Rows were chosen to be rich in hits. Some 1.2% of all compounds tested hit in one or more screens of this group.

O=C(C[C@H]1CC[C@@H]2[C@H](COC[C@H](O)CN2S(=O)(=O)c2ccc(F)cc2)O1)N[C@@H]1CCN(Cc2ccccc2)C1	none (no result: NSD2 HMT inh)
CC(=O)C(=Nc1ccccc1Cl)NNc1ccc(Cl)cc1	C2C12 statin 152
C[C@H](CO)N1C[C@H](C)[C@H](CN(C)Cc2ccc(C(=O)Nc3ccccc3N)cc2)Oc2ccc(NC(=O)Cn3cnnn3)cc2C1=O	C2C12 statin 100.3 (no result: NSD2 HMT inh)
COCCCN=C1NN=C(c2cc(C)n(-c3ccccc3)c2C)CS1	none (no result: NSD2 HMT inh)
N#C[C@H]1[C@@H](c2ccc(-c3ccc(F)cc3)cc2)[C@H](CO)N1C(=O)Cc1ccccc1	none (no result: NSD2 HMT inh, miR122 inh)
CC(=O)c1ccc(-c2cc([C@H]3[C@H]4C=CC[C@@H](C)[C@@H]4C(=O)N3Cc3ccccc3)ccc2F)cc1	C2C12 statin 160 (no result: NSD2 HMT inh)
CCOC(=O)CN1C(=O)C(C)(C)Oc2ccc(C(=O)Nc3ccccc3)cc21	miR122 inh 159
Cc1cccc(NS(=O)(=O)c2ccc(C3CCCCC3)cc2)c1	miR122 inh inconclusive (no result: C2C12 statin, NSD2 HMT inh)
CCCC(=O)Nc1ccc2c(c1)OC[C@H](C)N(Cc1ccccc1F)C[C@H](C)[C@@H](OC)CN(C)C2=O	none (no result: NSD2 HMT inh, miR122 inh)
Clc1ccc(Sc2ccc(/C=N/n3cnnc3)o2)cc1	none
C=CCOc1ccc(C2NC(=S)NC3=C2CCc2ccccc23)cc1 (configuration not stated)	none
CCCC(=O)Nc1ccc2c(c1)C(=O)N(C)[C@@H]1CC[C@@H](CC(=O)NCc3ccccc3F)O[C@H]1CO2	none (no result: NSD2 HMT inh)
CCC(=O)Nc1ccc2c(c1)C(=O)N(C)C[C@H](OC)[C@@H](C)CN(C(=O)CN(C)C)[C@H](C)CO2	none (no result: PglD DTNB, NSD2 HMT inh)
CC(C)NC(=O)Cn1c(=O)n(CC(=O)N2CCCCC2)c(=O)c2sccc21	C2C12 statin 101
Cc1cc(S(=O)(=O)Nc2nc(CN3CCOCC3)nc3sc4c(c23)CCCC4)ccc1F	C2C12 statin 121
Cc1ccc(C(=O)O)cc1-c1ccc(C=C2C(=O)c3ccccc3C2=O)o1	NSD2 HMT inh 55 (no result: PglD DTNB, C2C12 statin, miR122 inh)
CC(C)NC(=O)Nc1ccc2c(c1)C(=O)N([C@H](C)CO)C[C@@H](C)[C@@H](CN(C)Cc1ccc(Cl)c(Cl)c1)O2	none (no result: NSD2 HMT inh)
CO[C@@H]1CN(C)C(=O)c2cc(NC(=O)C3CCOCC3)ccc2OC[C@@H](C)N(S(=O)(=O)c2ccc(C)cc2)C[C@H]1C	none (no result: NSD2 HMT inh, miR122 inh)
CC1CCN(CC(=O)Nc2ccc(S(=O)(=O)N3CCCC(C)C3)cc2)CC1 (configuration not stated)	none
Cc1noc(C)c1NC(=O)N(C)C[C@@H]1Oc2ccc(NC(=O)CCN3CCOCC3)cc2C(=O)N([C@@H](C)CO)C[C@H]1C	none (no result: C2C12 statin, NSD2 HMT inh)
COCCNC(=O)c1c(CS(=O)(=O)c2ccccc2)noc1C(=O)NCc1ccccc1	C2C12 statin 96 (no result: NSD2 HMT inh)
CC1CCN(C(=O)C2CC(c3ccc(F)cc3)=NO2)CC1 (configuration not stated)	none (no result: miR122 inh)
Cc1ccc(NC(=S)N2CCN(C(=O)C3CCCO3)CC2)c(C)c1 (configuration not stated)	C2C12 statin 100
Cc1ccc(NC(=O)CSCC(=O)NCc2ccco2)cc1	none (no result: PglD DTNB, miR122 inh)
COc1ccc(S(=O)(=O)N2CCN(C)CC2)cc1NC(=O)c1ccccc1F	none
Cc1ccc(S(=O)(=O)Nc2ccc3c(c2)CC(=O)N([C@@H](C)CO)C[C@@H](C)[C@H](CN(C)Cc2ccc(-c4ccccc4)cc2)O3)cc1	C2C12 statin 103 (no result: NSD2 HMT inh)
O=C(NNC(=O)c1ccncc1)Nc1ccccc1	none (no result: NSD2 HMT inh)
C[C@@H]1CN([C@H](C)CO)C(=O)c2cccc(NC(=O)C3CC3)c2O[C@H]1CN(C)Cc1ccc(C(F)(F)F)cc1	miR122 inh 106[16.7 µM] (no result: NSD2 HMT inh)
CCCNC(=O)N1C[C@H]2[C@@H](c3ccccc31)[C@@H](CO)N2C(=O)Nc1ccc(F)cc1	none (no result: NSD2 HMT inh)
COCCCN=C1NN=C(c2cc(C)n(Cc3ccccc3Cl)c2C)CS1	NSD2 HMT inh 52.8 (no result: PglD DTNB, C2C12 statin, miR122 inh)
C[C@H]1CN([C@@H](C)CO)C(=O)Cc2cc(NS(C)(=O)=O)ccc2O[C@@H]1CN(C)S(C)(=O)=O	none (no result: NSD2 HMT inh)
CN1C(=O)c2cc(NC(=O)c3cccs3)ccc2OC[C@H]2O[C@H](CC(=O)N3CCOCC3)CC[C@H]21	none (no result: NSD2 HMT inh)
Cn1c(O)c(C2=c3ccccc3=NC2=O)sc1=Nc1ccc(Cl)cc1	C2C12 statin 97
C[C@@H]1CN([C@H](C)CO)C(=O)c2cc(C#Cc3ccc(F)cc3)cnc2O[C@@H]1CN(C)S(C)(=O)=O	none (no result: NSD2 HMT inh)
COc1ccc(OC)c(S(=O)(=O)Nc2ccc(C(N)=O)cc2)c1	none
O=C(Nc1ccc(S(=O)(=O)NCCc2ccccc2)cc1)c1ccncc1	none (no result: C2C12 statin, miR122 inh)
OCCN(CCCn1c(-c2ccncc2)nc2ccccc21)c1nc(CN2CCCCC2)cs1	C2C12 statin 66 (no result: NSD2 HMT inh)
S=c1[nH]cc(-c2ccccc2)n1-c1ccccc1	C2C12 statin 98
CCOC(=O)c1[nH]c2ccccc2c1NC(=O)Nc1ccc(OC)cc1	C2C12 statin 119
COc1cc(C(=O)Nc2cccc3ncccc23)cc(OC)c1OC	C2C12 statin 92.3
O=C(NCc1ccco1)c1ccccc1NS(=O)(=O)c1ccc2c(c1)OCCO2	C2C12 statin 109
N#C/C(=C\c1cccs1)c1nc2ccccc2[nH]1	none (no result: C2C12 statin, NSD2 HMT inh)
Cn1cnnc1SCC(=O)N1CCN(C(=O)c2ccco2)CC1	none (no result: PglD DTNB, C2C12 statin, miR122 inh)
COc1ccc(/C=N/NS(=O)(=O)c2ccccc2)cc1OC(=O)c1ccc(C)cc1	C2C12 statin 110 (no result: NSD2 HMT inh)
CC1CC(C)CN(S(=O)(=O)c2ccc(NC(=O)c3ccc(=O)[nH]c3)cc2)C1 (configuration not stated)	miR122 inh 102 (no result: NSD2 HMT inh)
NS(=O)(=O)OCC(Cc1ccccc1)N1C(=O)c2ccccc2C1=O (configuration not stated)	C2C12 statin 111 (no result: NSD2 HMT inh)
C[C@H]1CN([C@@H](C)CO)C(=O)c2c(c3ccccc3n2C)-c2ccccc2CO[C@@H]1CN(C)C(=O)c1ccncc1	none (no result: C2C12 statin, NSD2 HMT inh, miR122 inh)
O=c1c2ccccc2nc(-c2ccc(Cl)cc2Cl)n1CCCn1ccnc1	C2C12 statin 99.6 (no result: NSD2 HMT inh)
CN(C(=O)c1ccc(N2CCCCC2)c([N+](=O)[O-])c1)C1CCS(=O)(=O)C1 (configuration not stated)	C2C12 statin 108
COc1cc2nc(N(C)C)nc(N)c2cc1OC	C2C12 statin 78
O=S(=O)(NCC1CCN(S(=O)(=O)c2ccccc2)CC1)c1ccccc1	C2C12 statin 137
C[C@@H]1CN([C@@H](C)CO)C(=O)c2cc(NS(=O)(=O)c3ccc(F)cc3)ccc2O[C@H]1CN(C)Cc1ccc(-c2ccccc2)cc1	C2C12 statin 71 (no result: NSD2 HMT inh)
CCN(C(=O)C(C)N1C(=O)/C(=C/c2ccco2)SC1=S)C1CCS(=O)(=O)C1 (configuration not stated)	none (no result: miR122 inh)
O=C1Nc2ccccc2/C1=N/N=C/c1cccc(O)c1	none
C[C@H](CO)N1C[C@H](C)[C@@H](CN(C)Cc2ccc(-c3ccccc3)cc2)Oc2ccc(NC(=O)c3ccncc3)cc2CC1=O	C2C12 statin 124 (no result: NSD2 HMT inh)
